# gsp antagonist – antagonizes gsp, the McCune-Albright syndrome mutation | 340,000 tested, 0.4% active | Potency, µM (doses to about 76.9 µM), inactives show top-dose activity change, negative = inhibition, hits mostly inhibitors | gsp-mutant cells, cAMP HTRF, 30 min; calls by dose curve; cell line not stated here;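 note: intracellular cAMP measured with PDE inhibitor Ro 20-1724 present during compound exposure; potency is the fitted concentration of half-maximal effect; % is set by controls: 0 for no effect and ±100 for the full control effect; nearly all actives have a fitted effect of over 65% in size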
#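 Cells in G418 medium, seeded 16-24 h, 37C; buffer exchange to DPBS + 1 mM CaCl2, 0.5 mM MgCl2, 0.05% BSA; cpds in DMSO + […] (300 uM stock), 30 min 37C; HTRF cAMP detection.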
# gsp agonist – activates gsp, the McCune-Albright syndrome mutation; gsp mutant cells, cAMP HTRF, 30 min; Potency, µM (series often up to 76.9 µM), for the others: at the top dose activation (cAMP increase), hits mostly activators; 340,000 tested, 0.13% active; AID 624287; active = well fitted activation curve with a large enough effect; inconclusive = small, poorly fitted or top-dose-only effect, or another doubt; inactive = no such curve, though single readings can be large or run the other way; cell line not stated here;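 note: phosphodiesterase inhibitor Ro 20-1724 added with compounds to block cAMP breakdown; potency is the fitted concentration of half-maximal effect; nearly all actives have a fitted effect of over 60% in size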
#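 Cells stably selected in G418 were plated at 2000/well, grown 16-24 hr, then given compounds in DMSO with the PDE inhibitor […] (300 uM solution added) for 30 min at 37C; cAMP was read by HTRF.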
# RXFP1 antagonist – antagonists of human relaxin receptor RXFP1; Q9HBX9; HEK293-RXFP1, relaxin-stimulated cAMP HTRF, 30 min; hits give low values; activity change, negative = inhibition, % at 57.5 µM; 350,000 tested, 0.59% active;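 active = activity change of -60% or lower, but not beyond a set lower limit; inconclusive = change between -60% and -40%, or beyond the set limit; inactive = change above -40%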; note: % is set by controls: 0 for no effect and ±100 for the full control effect
# Target sequence (Q9HBX9 whole entry, looked up): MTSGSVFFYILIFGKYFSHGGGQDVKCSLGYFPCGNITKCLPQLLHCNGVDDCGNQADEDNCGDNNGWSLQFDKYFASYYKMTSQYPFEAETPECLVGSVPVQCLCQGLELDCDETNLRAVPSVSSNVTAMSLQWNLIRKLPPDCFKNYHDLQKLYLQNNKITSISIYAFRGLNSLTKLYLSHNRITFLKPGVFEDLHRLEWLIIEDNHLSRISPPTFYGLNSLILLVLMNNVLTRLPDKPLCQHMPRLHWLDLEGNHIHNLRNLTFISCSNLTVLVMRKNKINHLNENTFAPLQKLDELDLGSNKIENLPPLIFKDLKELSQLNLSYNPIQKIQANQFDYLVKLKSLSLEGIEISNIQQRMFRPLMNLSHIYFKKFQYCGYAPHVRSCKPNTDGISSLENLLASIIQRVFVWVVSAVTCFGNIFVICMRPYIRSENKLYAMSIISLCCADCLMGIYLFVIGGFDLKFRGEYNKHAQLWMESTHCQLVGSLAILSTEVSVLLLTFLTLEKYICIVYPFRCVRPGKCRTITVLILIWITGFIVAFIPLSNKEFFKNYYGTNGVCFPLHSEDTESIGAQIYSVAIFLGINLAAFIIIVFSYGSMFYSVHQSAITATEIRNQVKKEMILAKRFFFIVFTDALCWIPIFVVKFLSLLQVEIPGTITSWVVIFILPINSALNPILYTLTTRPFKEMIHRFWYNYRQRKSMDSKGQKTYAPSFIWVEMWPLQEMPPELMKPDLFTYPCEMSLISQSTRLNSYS
# MmCpn inh – M. maripaludis TRiC chaperonin inhibition; purified Mm-Cpn ATPase, ADP Transcreener TR-FRET; Potency, µM (top dose mostly 76.9 µM), for inactives: at the highest dose activity, negative = inhibition, hits mostly inhibitors; 330,000 tested, 0.031% active; note: potency is the fitted concentration of half-maximal effect; % is set by controls: 0 for no effect and ±100 for the full control effect; nearly all actives have a fitted effect of over 80% in size
#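 Eu-cryptate anti-ADP/ADP-d2 competition gives a ratio inversely related to ADP. Enzyme at 25 nM was pre-exposed to compound for 10 min, then given 10 uM ATP for 30 min, 37°C throughout.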
# CCT chaperon mod – cytosolic chaperonin activity modulation; purified chaperonin ATPase assay, HTRF ADP detection, 30 min; activity change, % (concentration not given with the values), hits read low; 360,000 tested, 0.3% active; in the data active = activity change below about -30%; note: % is set by controls: 0 for no effect and ±100 for the full control effect
#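 ATPase activity: ADP formed was measured by HTRF Transcreener (665/615 nm ratio) after 30 min at 37 deg C with 10 uM ATP. Compounds screened at one 76 uM concentration against 40 or 20 nM TRiC in Tris pH 7.4/KCl/MgCl2/DTT buffer.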
# RXFP1 ag – activates the human relaxin receptor RXFP1; HEK293T-RXFP1 cAMP TR-FRET, 30 min; response scale: percent of porcine relaxin response, buffer zero; Potency, µM (titrated, usually from 57.5 µM), for inactives: at the highest dose activation, hits mostly activators; 370,000 tested, 0.3% active; note: potency is the fitted concentration of half-maximal effect; % is set by controls: 0 for no effect and ±100 for the full control effect; nearly all actives have a fitted effect of over 60% in size
#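 HEK293 cells stably expressing RXFP1, treated 30 min at 37C with compounds plus PDE4 inhibitor Ro 20174; cAMP measured by HTRF TR-FRET. Normalized to buffer and 29 nM porcine relaxin; EC50 by Hill fit.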
# Numbers without * were called inactive; ? = inconclusive; / = not tested or not shown; [ ] = another dose, or the depositor's remark. Rows were chosen to be rich in hits. Some 1.2% of all compounds tested hit in one or more screens of this group. Unless noted, calls come from the whole dose curve; as a rule, active = well fitted curve in the direction sought with a large enough effect; inconclusive = small, poorly fitted or top-dose-only effect, or another doubt; inactive = no such curve, though single readings can be large; an effect the other way counts as inactive or inconclusive.
SMILES,gsp antagonist,gsp agonist,RXFP1 antagonist,MmCpn inh,CCT chaperon mod,RXFP1 ag
CCOc1ccc(CCNC(=O)c2[nH]c3cc(OC)ccc3c2Sc2ccccc2)cc1OCC,/,/,-19,/,/,3%
Cc1ccc(C)c(Nc2ncnc(N)c2[N+](=O)[O-])c1,7%,32%,12,1%,-41*,-1%
CC(CC(=O)N1CCN(c2ccccc2)CC1)S(=O)(=O)c1ccc2c(c1)NC(=O)CO2 (stereo not given),50µM*,?,30,1%,0,1%
CCOc1ccc(-c2cc3nc(C4CCN(C(=O)OC(C)(C)C)CC4)c(C(=O)Nc4ccc(C)cc4C)cn3n2)cc1,/,/,-25,/,/,4%
O=C(NCc1ccccn1)c1ccc(Cn2c(=S)[nH]c3ccccc3c2=O)cc1,-2%,-135%,-77*,3%,1,2%
O=C(O)c1ccc(NCc2cccnc2)c([N+](=O)[O-])c1,4%,-24%,-5,-3%,-53*,0%
COc1cccc(NC(=O)Cn2c3ccc(OC)cc3c3nc4n(c(=O)c32)CCS4)c1,0%,?,4,2%,-2,10µM*
O=C(COc1ccc2ccccc2c1)N1CCN(C(=O)c2ccco2)CC1,-16%,12%[15.4 µM],-84*,-3%,-1,3%
CCN1CCN(c2nnc(-n3cccc3C(=O)Nc3cccc(OC)c3)s2)CC1,/,/,-13,/,/,4%
O=C(N/N=C/C=C/c1ccco1)c1ccccc1Cl,-5%,?,-82*,-2%,-1,1%
NS(=O)(=O)c1cccc(NC(=O)CSc2ncnc3ccccc23)c1,-8%,?,2,-3%,0,25µM*
CN(C)CCCN(C(=O)c1ccc(S(=O)(=O)N2CCc3ccccc32)cc1)c1nc2c(Cl)cccc2s1,-9%,-26%,-5,1%,0,2%
COc1ccccc1OC(C)C(=O)Nc1cccc(-c2nc3ccccc3o2)c1 (stereo not given),/,/,/,/,/,-1%
COc1ccc(-n2ncc(C(=O)N3CCN(C4CCCCC4)CC3)c2C2CCN(C(=O)OC(C)(C)C)CC2)cc1,/,/,-14,/,/,-4%
Cc1cccc(C)c1NS(=O)(=O)c1ccc(NC(=O)c2ccc(Cl)c([N+](=O)[O-])c2)cc1,25µM*,?,-17,-1%,2,2%
O=C(COc1ccccc1F)Nc1ccc(Cl)c(-c2nc3ccccc3[nH]2)c1,/,/,-15,/,/,3%
Cc1ccc(S(=O)(=O)N2CCOCC2)cc1C(=O)Nc1cccc(C(=O)NC2CC2)c1,7%,-5%,2,1%,-3,-1%
COc1ccc(OCC(=O)Nc2cccc(-c3nc4ccccc4s3)c2C)cc1,/,/,-2,/,/,?
Cc1ccnc(Nc2nc(-c3ccc(F)cc3)cs2)c1,-27%,2%[15.4 µM],-66*,1%,-1,0%
CN(C)CCN(C(=O)c1ccc2c(c1)CCCC2)c1nc2c(F)cccc2s1,6%,-5%[15.4 µM],-26,-2%,-3,1%
O=C(COc1ccc2ccccc2c1Br)Nc1cccnc1,17%,6.3µM*,-15,-8%,0,15%
COc1ccc(CCNc2ncnc3[nH]ncc23)cc1OC,1%,0%[15.4 µM],-17,1%,0,1%
COc1cc(-c2nc3c4ccccc4nc(=S)n3[nH]2)cc(OC)c1OC,-19%,-3%,-2,1%,-37*,1%
ClC(Cl)(c1nnnn1-c1ccccc1)c1nnnn1-c1ccccc1,?,-5%,-91*,-4%,-1,1%
O=C(CN1CCCC(O)C1)N1c2ccccc2Sc2ccc(C(F)(F)F)cc21 (stereo not given),-5%,-3%,-35,0%,1,3%
Brc1cc2c(cc1Br)OCCOCCOCCOCCO2,-6%,-3%[15.4 µM],-32,0%,1,1%
CC(C)(C)c1ccc(-c2nc(SCC(=O)Nc3ccccc3F)n3[nH]c(=O)cc3n2)cc1,/,/,-64*,/,/,2%
Cc1cc2ccccc2n1CCNC(=O)c1ccccc1,-9%,?,-8,40µM*,-1,7%
